Test results from PubChem BioAssay (EPA / NIEHS).
Calls of active or inactive are those of the source. The calls were made as follows: active = hit-call score of the fitted dose curve at least 0.9, where 1 is the maximum; inactive = score below 0.9.

Tests used:
[1] = read-out: Urokinase-type plasminogen activator receptor (uPAR), PLAUR (gene 5329); assay: BSK_BE3C_uPAR: BioMAP Diversity Plus: BE3C Assay for Urokinase-type plasminogen activator receptor (uPAR) Biomarker Activity (AID 2283039); conditions: primary human bronchial epithelial cells; actives raise or lower the signal;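 also: uPAR protein level measured by ELISA on the cells; cells exposed to compound for one day before measurement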
Summary of the method: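 ELISA readout of uPAR on human lung primary bronchial epithelial cells, 24 h post-dosing. Bidirectional curve fit relative to DMSO vehicle baseline; gain or loss of signal both scored.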

[2] = read-out: Interleukin-6 (IL6), IL6 (gene 3569); assay: BSK_CASM3C_IL6: BioMAP Diversity Plus: CASM3C Assay for Interleukin-6 (IL6) Biomarker Activity for (AID 2283040); conditions: primary human coronary artery smooth muscle cells; actives raise or lower the signal
[3] = read-out: Tissue plasminogen activator (tPA), PLAT (gene 5327); assay: BSK_BE3C_tPA: BioMAP Diversity Plus: BE3C Assay for Tissue plasminogen activator (tPA) Biomarker Activity (AID 2283041); conditions: primary human bronchial epithelial cells; actives raise or lower the signal;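 also: tPA level quantified by ELISA one day after compound addition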
Summary of the method: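 ELISA read-out of tPA on human primary bronchial epithelial cells, 24 h post-dosing; bidirectional fit vs DMSO negative control/baseline.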

[4] = read-out: Interleukin-8 (IL8), CXCL8 (gene 3576); assay: BSK_CASM3C_IL8: BioMAP Diversity Plus: CASM3C Assay for Interleukin-8 (IL8) Biomarker Activity (AID 2283042); conditions: primary human coronary artery smooth muscle cells; actives raise or lower the signal;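 also: IL-8 protein level quantified by ELISA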
[5] = read-out: Human Leukocyte Antigen - DR isotype (HLADR), HLA-DRA (gene 3122); assay: BSK_CASM3C_HLADR: BioMAP Diversity Plus: CASM3C Assay for Human Leukocyte Antigen - DR isotype (HLADR) Biomarker Activity (AID 2283043); conditions: primary human coronary artery smooth muscle cells; actives raise or lower the signal;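 also: cell-surface HLA-DR protein level quantified by ELISA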
[6] = read-out: Macrophage colony-stimulating factor (MCSF), CSF1 (gene 1435); assay: BSK_CASM3C_MCSF: BioMAP Diversity Plus: CASM3C Assay for Macrophage colony-stimulating factor (MCSF) Biomarker Activity (AID 2283044); conditions: primary human coronary artery smooth muscle cells; actives raise or lower the signal;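 also: M-CSF protein amount quantified by ELISA after 24 h exposure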
[7] = read-out: Low-density lipoprotein receptor (LDLR), LDLR (gene 3949); assay: BSK_CASM3C_LDLR: BioMAP Diversity Plus: CASM3C Assay for Low-density lipoprotein receptor (LDLR) Biomarker Activity (AID 2283045); conditions: primary human coronary artery smooth muscle cells; actives raise or lower the signal;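 also: LDLR protein level on the cell surface quantified by ELISA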
[8] = read-out: Monocyte Chemoattractant Protein-1 (MCP1), CCL2 (gene 6347); assay: BSK_CASM3C_MCP1: BioMAP Diversity Plus: CASM3C Assay for Monocyte Chemoattractant Protein-1 (MCP1) Biomarker Activity (AID 2283046); conditions: primary human coronary artery smooth muscle cells; actives raise or lower the signal;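 also: MCP-1 level quantified by ELISA 24 h after dosing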
[9] = BSK_CASM3C_Proliferation: Cell Proliferation Assessment in the BioMAP Diversity Plus: CASM3C Assay (AID 2283047); conditions: primary human coronary artery smooth muscle cells;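 also: sulforhodamine B total protein stain as relative cell number at 560 nm; sub-confluent cells exposed 48 h before staining; fitted both ways against DMSO so gain or loss of cell number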
[10] = read-out: Monokine induced gamma interferon (MIG), CXCL9 (gene 4283); assay: BSK_CASM3C_MIG: BioMAP Diversity Plus: CASM3C Assay for Monokine induced gamma interferon (MIG) Biomarker Activity (AID 2283048); conditions: primary human coronary artery smooth muscle cells; actives raise or lower the signal;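 also: MIG protein level measured by ELISA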
[11] = read-out: serum amyloid A (SAA), SAA1 (gene 6288); assay: BSK_CASM3C_SAA: BioMAP Diversity Plus: CASM3C Assay for serum amyloid A (SAA) Biomarker Activity (AID 2283049); conditions: primary human coronary artery smooth muscle cells; actives raise or lower the signal;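 also: SAA protein level quantified by ELISA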
[12] = BSK_CASM3C_SRB: Viability Assessment in the BioMAP Diversity Plus: CASM3C Assay (AID 2283050); conditions: primary human coronary artery smooth muscle cells;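 also: cells exposed to compound for 24 h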
[13] = read-out: Thrombomodulin, THBD (gene 7056); assay: BSK_CASM3C_Thrombomodulin: BioMAP Diversity Plus: CASM3C Assay for Thrombomodulin Biomarker Activity (AID 2283051); conditions: primary human coronary artery smooth muscle cells; actives raise or lower the signal;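 also: thrombomodulin protein level measured by ELISA 24 h after dosing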
[14] = read-out: Tissue Factor, F3 (gene 2152); assay: BSK_CASM3C_TissueFactor: BioMAP Diversity Plus: CASM3C Assay for Tissue Factor Biomarker Activity (AID 2283052); conditions: primary human coronary artery smooth muscle cells; actives raise or lower the signal;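 also: cell surface tissue factor protein level read by ELISA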
[15] = read-out: Interferon-gamma inducible Protein 10 (IP10), CXCL10 (gene 3627); assay: BSK_hDFCGF_IP10: BioMAP Diversity Plus: hDFCGF Assay for Interferon-gamma inducible Protein 10 (IP10) Biomarker Activity (AID 2283053); conditions: primary human foreskin fibroblasts; actives raise or lower the signal
Summary of the method: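 ELISA read-out of IP-10 (CXCL10) from primary human skin fibroblasts, 24 h after compound addition. Gain or loss of signal versus DMSO baseline, bidirectional curve fitting.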

[16] = read-out: Urokinase-type plasminogen activator receptor (uPAR), PLAUR (gene 5329); assay: BSK_CASM3C_uPAR: BioMAP Diversity Plus: CASM3C Assay for Urokinase-type plasminogen activator receptor (uPAR) Biomarker Activity (AID 2283054); conditions: primary human coronary artery smooth muscle cells; actives raise or lower the signal;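 also: cell-surface uPAR protein level quantified by ELISA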
[17] = read-out: Vascular cell adhesion molecule 1 (VCAM1), VCAM1 (gene 7412); assay: BSK_CASM3C_VCAM1: BioMAP Diversity Plus: CASM3C Assay for Vascular cell adhesion molecule 1 (VCAM1) Biomarker Activity (AID 2283055); conditions: primary human coronary artery smooth muscle cells; actives raise or lower the signal;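 also: VCAM-1 protein level quantified by ELISA on the cells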
[18] = read-out: Collagen III, COL3A1 (gene 1281); assay: BSK_hDFCGF_CollagenIII: BioMAP Diversity Plus: hDFCGF Assay for Collagen III Biomarker Activity (AID 2283056); conditions: primary human foreskin fibroblasts; actives raise or lower the signal
Summary of the method: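 Human foreskin fibroblast primary cultures sampled 24 h after dosing; Collagen III quantified by ELISA. Signal fitted bidirectionally against DMSO baseline.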

[19] = read-out: Epidermal growth factor receptor (EGFR), EGFR (gene 1956); assay: BSK_hDFCGF_EGFR: BioMAP Diversity Plus: hDFCGF Assay for Epidermal growth factor receptor (EGFR) Biomarker Activity (AID 2283057); conditions: primary human foreskin fibroblasts; actives raise or lower the signal
Summary of the method: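 ELISA readout of EGFR on human dermal fibroblasts (primary foreskin cells), 24 h post-dosing; bidirectional curve fit vs DMSO baseline, gain or loss of signal scored.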

[20] = read-out: Interleukin-8 (IL8), CXCL8 (gene 3576); assay: BSK_hDFCGF_IL8: BioMAP Diversity Plus: hDFCGF Assay for Interleukin-8 (IL8) Biomarker Activity (AID 2283058); conditions: primary human foreskin fibroblasts; actives raise or lower the signal
Summary of the method: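 Primary human foreskin fibroblasts (hDFCGF system) dosed with chemical; IL-8 measured by ELISA 24 hours later. Bidirectional curve fitting relative to DMSO baseline; cytotoxicity tracked in parallel cultures by SRB total protein staining.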

Measured: outcome

CC1(C)C(C=C(Cl)Cl)C1C(=O)OC(C#N)c1cccc(Oc2ccccc2)c1 (stereo not given)
inactive: [1] | [2] | [3] | [4] | [5] | [6] | [7] | [8] | [9] | [10] | [11] | [12] | [13] | [14] | [15] | [16] | [17] | [18] | [19] | [20]

CCOc1nc(C(Cl)(Cl)Cl)ns1
inactive: [1] | [2] | [3] | [4] | [5] | [6] | [7] | [8] | [9] | [10] | [11] | [12] | [13] | [14] | [15] | [16] | [17] | [18] | [19] | [20]

CCCC(=NOCC)C1=C(O)CC(CC(C)SCC)CC1=O (stereo not given)
inactive: [1] | [2] | [3] | [4] | [5] | [6] | [7] | [8] | [9] | [10] | [11] | [12] | [13] | [14] | [15] | [16] | [17] | [18] | [19] | [20]

CC(C)Oc1cccc(NC(=O)c2ccccc2C(F)(F)F)c1
inactive: [1] | [2] | [3] | [4] | [5] | [6] | [7] | [8] | [9] | [10] | [11] | [12] | [13] | [14] | [15] | [16] | [17] | [18] | [19] | [20]

COCc1cnc(C2=NC(C)(C(C)C)C(=O)N2)c(C(=O)O)c1 (stereo not given)
inactive: [1] | [2] | [3] | [4] | [5] | [6] | [7] | [8] | [9] | [10] | [11] | [12] | [13] | [14] | [15] | [16] | [17] | [18] | [19] | [20]

COc1cc(Cl)c(OC)cc1Cl
inactive: [1] | [2] | [3] | [4] | [5] | [6] | [7] | [8] | [9] | [10] | [11] | [12] | [13] | [14] | [15] | [16] | [17] | [18] | [19] | [20]
